Compounds with a hit are over-represented: about 1.2% of the library has one in this group of screens.
PG9 Ab binder = small molecules binding HIV-1 gp120 antibody PG9; TR-FRET gp120-PG9 antibody binding; inhibition, % at 6.7 µM; 360,000 tested, 0.43% active; AID 624416; in the data active = inhibition above about 8.5%
Rev-erbA mod = modulators of human Rev-erb alpha DNA binding. Rev-erbα–FITC-DNA binding, fluorescence polarization, 90 min. 370,000 tested, 0.79% active. P20393. activity, % at 10 µM. AID 1259318;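 active = activity above about 14%, limit read from the data; passing the limit was not always enough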;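 note: 0% = DMSO wells with 35 nM protein and 100% = DMSO wells with 750 nM protein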
PKA-R1A activ = PKA-R1A complex activation | P00514+P68181 | PKA-R1A dissociation, Cy5-IP20 fluorescence polarization; scaled: DMSO 0%, 113 µM cGMP 100% | activation, % at 11.4 µM | 340,000 tested, 0.083% active | AID 504707;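 active = percent activation above the mean of all tested compounds plus 3 SD, cut at about 19% in these data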;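 note: higher means more PKAc released from R1A so a rise in polarization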
PKA-R2B activ = activates the human PKA-R2B holoenzyme complex | P22694+P31323 | PKA-R2B holoenzyme dissociation, Cy5-IP20 fluorescence polarization; R2B truncated from residue 108, S112A mutant; 0% DMSO only, 100% 113 µM cGMP | activation, % at 11.4 µM | 340,000 tested, 0.079% active | AID 504700;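 active = activation above a cutoff set at the mean over all compounds plus 3 SD, cut at about 18% in these data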;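 note: higher means more holoenzyme dissociation and a rise in polarization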
Target sequence (P31323 whole entry, looked up, other chains not shown, the tested form may be a part): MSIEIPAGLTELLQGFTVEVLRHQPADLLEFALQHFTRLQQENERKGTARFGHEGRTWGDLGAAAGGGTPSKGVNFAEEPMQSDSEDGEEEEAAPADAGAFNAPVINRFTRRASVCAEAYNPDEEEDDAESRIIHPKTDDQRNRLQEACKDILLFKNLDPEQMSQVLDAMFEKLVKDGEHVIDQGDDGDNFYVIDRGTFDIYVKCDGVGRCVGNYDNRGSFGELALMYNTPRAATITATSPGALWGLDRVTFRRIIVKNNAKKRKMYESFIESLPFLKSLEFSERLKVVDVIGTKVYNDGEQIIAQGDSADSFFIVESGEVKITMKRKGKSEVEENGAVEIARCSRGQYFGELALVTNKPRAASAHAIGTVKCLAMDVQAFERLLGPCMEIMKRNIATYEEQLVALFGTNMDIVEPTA
PG9 bind confirm = confirmation of small molecules binding HIV-1 gp120 antibody PG9. AID 651571. TR-FRET PG9 antibody binding, biochemical. shares compounds with PG9 Ab binder. inhibition, % at 6.7 µM. 1,500 tested, 90% active; in the data active = inhibition above about 9%
PGV04 counter = binds control antibody PGV04 in PG9 binder counter-screen. TR-FRET PGV04 antibody-gp120 binding, biochemical. shares compounds with PG9 Ab binder. 1,500 tested, 95% active. inhibition, % at 6.7 µM; in the data active = inhibition above about 9.5%
PG9 bind DR = small molecules binding HIV-1 gp120 antibody PG9. shares compounds with PG9 Ab binder. TR-FRET PG9 antibody-gp120 binding inhibition. IC50, µM. 95 tested, under 10 active. AID 651848; in the data active = IC50 below about 10 µM
PGV04 DR counter = PGV04 binding, dose response counter-screen | shares compounds with PG9 Ab binder | 95 tested, 20% active | TR-FRET binding to control antibody PGV04 | IC50, µM
PG126 binding DR = counter-screen for PG9 binders: binding to control antibody PG126 | shares compounds with PG9 Ab binder | TR-FRET binding to antibody PG126, counterscreen | IC50, µM | 95 tested, 20% active | AID 651939
Numbers without * were called inactive; i = inactive; nt = not tested or not shown. Cut-off read from the data, not from the text of the source, unless noted: active = IC50 below about 9 µM; inactive = the rest.

SMILES	PG9 Ab binder	Rev-erbA mod	PKA-R1A activ	PKA-R2B activ	PG9 bind confirm	PGV04 counter	others
CCc1nnc(NC(=O)Cc2ccc(OCc3c(C)noc3C)cc2)s1	19*	10	3	11	19*	42*
CCOC(=O)c1nn(-c2ccccc2)c(=O)cc1SC(C)C	1	-1	4	7	nt	nt
O=S1(=O)C=CCN1Cc1cn(Cc2ccc(Cl)cc2)nn1	nt	2	nt	nt	nt	nt
CCOC(=O)[C@]12CCCC3=C1N(CCC3)C(=O)[C@@H](CC(=O)NCC1CCCCC1)C2	nt	6	nt	nt	nt	nt
Cc1ccc(CNc2nc3ccc(C)cc3n3cnnc23)cc1	-1	-13	-5	3	nt	nt
Cc1ccc2c(c1)N(CCCC(=O)N(C)Cc1ccccc1Cl)C(=O)CO2	nt	-1	nt	nt	nt	nt
CCOc1ccc(NC(=O)CCC(=O)c2ccc(Br)cc2)cc1	16*	1	2	1	18*	22*
Cc1cc(C)cc(NC(=O)C2CCN(S(=O)(=O)c3ccc4[nH]c(=O)ccc4c3)CC2)c1	13*	6	-6	4	16*	30*
O=C(C1CCC1)N1CCc2cc(S(=O)(=O)C3CCN(Cc4ccc(F)cc4)CC3)ccc21	nt	-2	nt	nt	nt	nt
COc1ccc(/C(O)=C2/C(=O)C(=O)N(CCCN3CCOCC3)C2c2ccc(Cl)cc2)cc1 (stereo not given)	12*	1	5	1	26*	43*
COc1ccc(-c2cccc(C3CC=CC4C3C(=O)N(Cc3ccccc3)C4c3ccc4ccccc4c3)c2)cc1 (stereo not given)	3	-1	-3	-14	nt	nt
CCOC(=O)c1c(NC(=O)CSc2ncnc3ccccc23)sc(C(C)=O)c1C	-1	-10	-3	0	nt	nt
Cc1nc(SCC(=O)Nc2cc(C(N)=O)cc(C(N)=O)c2)c2c(C)c(C)sc2n1	11*	8	1	-4	18*	36*
CC1(C)Cc2c(C#N)c(SCC(=O)c3ccccc3)nc(N3CCOCC3)c2CO1	42*	-5	-14	1	9.3*	86*
CCn1c(=O)c(C(=O)Nc2ccccc2F)c(O)c2ccccc21	0	11	-4	-6	nt	nt
Nc1ccn(C2CCCCO2)c(=O)n1 (stereo not given)	14*	3	2	-3	6	8
COC(=O)[C@]12C[C@H](CC(=O)NCC34CC5CC(CC(C5)C3)C4)C(=O)N(Cc3cccc4ccccc34)C1=C[C@H](C1CCCC1)O[C@@H]2C	nt	-3	nt	nt	nt	nt
CSc1ccc(/C=C2\C(=N)N3N=C(CC(=O)N4CCOCC4)SC3=NC2=O)cc1	1	11	-6	8	nt	nt
COc1cccc(NC(=O)Cn2c3ccc(OC)cc3c3nc4n(c(=O)c32)CCS4)c1	14*	19	-2	2	31*	25*	PG9 bind DR=>67;PGV04 DR counter=9*;PG126 binding DR=i
COc1ccc(-c2cc(C(=O)OCC(=O)NC3CC3)c3ccccc3n2)cc1OC	0	1	0	11	nt	nt
Cc1cccc(C(=O)NCC(=O)OCC(=O)c2ccc(Br)s2)c1	8.8*	6	-6	-10	14*	21*
COc1ccc(C(=O)NCCN(C)C)c2nc3ccccc3cc12	23*	8	-7	-6	20*	18*	PG9 bind DR=>67;PGV04 DR counter=>67;PG126 binding DR=>67
NC(=O)[C@H]1OC(O)[C@H](O)[C@@H](O)[C@@H]1O (stereo not given in full)	nt	4	nt	nt	nt	nt
COc1ccc(NC(C)=O)cc1NC(=O)CSc1nnc(-c2ccncc2)n1C	0	0	-5	-3	nt	nt
Cc1cc(=O)n2c(C(=O)Nc3ccc(C(=O)OC(C)C)cc3)c(C(=O)Nc3ccccc3)sc2n1	12*	18	1	3	22*	31*
SMILES	PG9 Ab binder	Rev-erbA mod	PKA-R1A activ	PKA-R2B activ	PG9 bind confirm	PGV04 counter	others
Cc1cc(C)c2c(N)c(C(=O)Nc3cccc(C)c3C)sc2n1	8.9*	4	-11	8	46*	70*
COC(=O)c1cc2n3ccccc3c(C)c(-c3ccccc3)c-2c1C(=O)OC	21*	3	9	-2	29*	39*
COc1cccc(C2/C(=C(/O)c3ccc4c(c3)OCO4)C(=O)C(=O)N2CCN2CCOCC2)c1 (stereo not given)	21*	-1	0	5	31*	37*
COC(=O)C1CN(C(=O)OC(C)(C)C)C2=C1C(=O)CC(C)(C(=O)OC(C)(C)C)C2 (stereo not given)	nt	5	nt	nt	nt	nt
Cc1ccc(C(=O)NCCNc2nc3cc(C)c(C)cc3cc2C)cc1	8.9*	17	-7	4	18*	22*
O=C(CSc1ncnc2ccccc12)Nc1ccc2c(c1)OCCO2	0	1	8	14	nt	nt
O=C(Nc1c(-c2ccc(F)cc2)nc2ncccn12)c1ccc(F)cc1	nt	2	nt	nt	nt	nt
O=C(CSc1nc2nc(-c3cccs3)cc(C(F)(F)F)c2c(=O)[nH]1)Nc1ccc(F)c(F)c1	17*	-7	2	2	20*	28*
Cc1cccc(C(=O)OCc2cc3ccccc3[nH]c2=O)c1	12*	21	1	1	13*	18*
CC(=O)c1cccc(NC(=O)CCc2nnc3ccc(NCc4ccc5c(c4)OCO5)nn23)c1	19*	13	13	8	23*	27*
COc1ccc(-c2noc(CCC(=O)NCC3CCCO3)n2)cc1OC (stereo not given)	11*	0	3	3	4	7
CN(C)c1ccc(-c2cccc(C3CC=CC4C3C(=O)N(Cc3ccccc3)C4c3ccc4ccccc4c3)c2)cc1 (stereo not given)	26*	9	-8	4	36*	48*

Compound activity deposited in PubChem by several laboratories.
